According to PubChem BioAssay (NCATS):
Inconclusive results are not listed. The source made the active and inactive calls. Calls come from the whole dose curve; as a rule, active = well fitted curve in the direction sought with a large enough effect; inconclusive = small, poorly fitted or top-dose-only effect, or another doubt; inactive = no such curve, though single readings can be large; an effect the other way counts as inactive or inconclusive.

How the values were obtained:
[1] = qHTS of pediatric cancer cell lines to identify multiple opportunities for drug repurposing: Primary screen for OHS-50 cells (AID 1347103);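 note: plate controls were DMSO neutral control for no effect and bortezomib positive control for full effect; nearly all actives have a fitted effect of over 40% in size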
Summary of the method: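 Cells (500-1,000/well) rested 5 h, then received compounds for 48 h; metabolically active cells were measured by CellTiter-Glo luminescence. Final concentrations spanned up to 46 µM (MIPE, 11-point) or 0.59 nM-46 µM (NPC, 8-point) in primary screens, 11-point in follow-ups.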

[2] = qHTS of pediatric cancer cell lines to identify multiple opportunities for drug repurposing: Primary screen for RD cells (AID 1347104);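 note: plate controls were DMSO for no effect and bortezomib for full effect; nearly all actives have a fitted effect of over 55% in size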
Summary of the method: (§1)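 Quantitative HTS format: each compound titrated (MIPE 11 points from 0.78 nM, NPC 8 points from 0.59 nM) onto cells plated 5 hours earlier. After 48 h at 37 degrees C, CellTiter-Glo luminescence was recorded.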

[3] = qHTS of pediatric cancer cell lines to identify multiple opportunities for drug repurposing: Primary screen for MG 63 (6-TG R) cells (AID 1347105); note: % is set by controls: 0 for no effect and ±100 for the full control effect; nearly all actives have a fitted effect of over 50% in size
Summary of the method: as §1

[4] = qHTS of pediatric cancer cell lines to identify multiple opportunities for drug repurposing: Primary screen for control Hh wild type fibroblast cells (AID 1347106);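 note: series mostly up to about 46 µM; % is set by controls: 0 for no effect and ±100 for the full control effect; a drop in luminescence marks cytotoxicity and a rise apparent proliferation; nearly all actives have a fitted effect of over 55% in size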
Summary of the method: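 Viability after 48 h compound treatment at 37C, 500-1,000 cells/well, read as ATP luminescence with CellTiter-Glo. Primary screens used 11-point (MIPE, 0.78 nM-46 µM) or 8-point (NPC, 0.59 nM-46 µM) final concentrations; follow-up screens used 11-point dilutions.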

[5] = qHTS of pediatric cancer cell lines to identify multiple opportunities for drug repurposing: Primary screen for Rh30 cells (AID 1347107); note: series mostly up to about 46 µM; % is set by controls: 0 for no effect and ±100 for the full control effect; nearly all actives have a fitted effect of over 75% in size
Summary of the method: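 Cells (500-1,000/well) in growth media were settled 5 h at 37 degrees C, then given compounds for 48 h. Viability was read as CellTiter-Glo luminescence. Primary runs used MIPE at 11 points (0.78 nM-46 µM) and NPC at 8 points (0.59 nM-46 µM); follow-ups used 11 points.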

[6] = qHTS of pediatric cancer cell lines to identify multiple opportunities for drug repurposing: Primary screen for Rh41 cells (AID 1347108);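 note: series mostly up to about 46 µM; luminescence drop marks cytotoxic hits; nearly all actives have a fitted effect of over 70% in size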
Summary of the method: as §1

CCCCCCCCCCCCCCCCCCOCC(O)CO (configuration not stated)
inactive: Potency [1] | Potency [2] | Potency [3] | outcome [4] | outcome [5]

CC1=C(CC(=O)O)c2cc(F)ccc2/C1=C\c1ccc(S(C)=O)cc1 (configuration not stated)
inactive: Potency [1] | Potency [2] | Potency [3] | outcome [4] | outcome [5]

CN(C)CCCO[C@@H]1[C@H]2OC(C)(C)O[C@H]2O[C@@H]1C(O)CO (some centres not stated)
inactive: Potency [1] | Potency [2] | Potency [3] | outcome [4] | outcome [5]

CS(=O)(=O)c1ccc([C@@H](O)[C@@H](CF)NC(=O)C(Cl)Cl)cc1
inactive: Potency [1] | Potency [2] | Potency [3] | outcome [4] | outcome [5]

N[C@H](C(=O)O)c1ccc(O)cc1
inactive: Potency [1] | Potency [2] | Potency [3] | outcome [4] | outcome [5]

O=C(O)c1ccccn1
inactive: Potency [1] | Potency [2] | Potency [3] | outcome [4] | outcome [5]

O=C(O)[C@@H]1CSCN1
inactive: Potency [1] | Potency [2] | Potency [3] | outcome [4] | outcome [5]

COc1ccc2[nH]c(S(=O)Cc3ncc(C)c(OC)c3C)nc2n1 (configuration not stated)
inactive: Potency [1] | Potency [2] | Potency [3] | outcome [4] | outcome [5] | Potency [6]

Oc1cn2c(n1)Nc1ccc(Cl)c(Cl)c1C2
inactive: Potency [1] | Potency [2] | Potency [3] | outcome [4] | outcome [5] | Potency [6]

CNC(=O)Oc1ccc2c(c1)[C@]1(C)CCN(C)[C@@H]1N2C
inactive: Potency [1] | Potency [2] | Potency [3] | outcome [4] | outcome [5] | Potency [6]

O=C1O[C@H]([C@@H](O)CO)C(O)=C1O
inactive: Potency [1] | Potency [2] | Potency [3] | outcome [4] | outcome [5] | Potency [6]

OCC(CO)N[C@H]1C[C@](O)(CO)[C@@H](O)[C@H](O)[C@H]1O
inactive: Potency [1] | Potency [2] | Potency [3] | outcome [4] | outcome [5] | Potency [6]

O=C1OC(OC(=O)c2cccnc2Nc2cccc(C(F)(F)F)c2)c2ccccc21 (configuration not stated)
inactive: Potency [1] | Potency [2] | Potency [3] | outcome [4] | outcome [5] | Potency [6]

CC(O)CN(CCN(CC(C)O)CC(C)O)CC(C)O (configuration not stated)
inactive: Potency [1] | Potency [2] | Potency [3] | outcome [4] | outcome [5] | Potency [6]

NCC(=O)CCC(=O)O
inactive: Potency [1] | Potency [2] | Potency [3] | outcome [4] | outcome [5] | Potency [6]

COc1cc2[nH]c(=O)[nH]c(=O)c2cc1OC
inactive: Potency [1] | Potency [2] | Potency [3] | outcome [4] | outcome [5] | Potency [6]

CCN(CC)C(C)CN1c2ccccc2Sc2ccccc21 (configuration not stated)
inactive: Potency [1] | Potency [2] | Potency [3] | outcome [4] | outcome [5] | Potency [6]

C/C(=C(\CCOP(=O)(O)O)SC(=O)c1ccccc1)N(C=O)Cc1cnc(C)nc1N
inactive: activity change, negative = cytotoxic [1] 12% [at 6.18 µM] | activity change, negative = cytotoxic [2] 3.8% [at 4.84 µM] | activity change, negative = cytotoxic [3] -1.82% [at 4.84 µM] | activity change, negative = cytotoxic [4] 4.64% [at 4.84 µM] | activity change, negative = cytotoxic [5] 26.4% [at 4.84 µM] | activity change, negative = cytotoxic [6] 27.9% [at 4.84 µM]

CCn1cc(C(=O)O)c(=O)c2cnc(N3CCNCC3)nc21
inactive: Potency [1] | Potency [2] | Potency [3] | outcome [4] | outcome [5] | Potency [6]

NC(CSCC(=O)O)C(=O)O (configuration not stated)
inactive: Potency [1] | Potency [2] | Potency [3] | outcome [4] | outcome [5] | Potency [6]

C#CCN(C)Cc1ccccc1
inactive: Potency [1] | Potency [2] | Potency [3] | outcome [4] | outcome [5] | Potency [6]

Cn1c(=O)c2c(ncn2CC2OCCO2)n(C)c1=O
inactive: Potency [1] | Potency [2] | Potency [3] | outcome [4] | outcome [5] | Potency [6]

[O-][n+]1cccc(CO)c1
inactive: Potency [1] | Potency [2] | Potency [3] | outcome [4] | outcome [5] | Potency [6]

Nc1nc2c(ncn2CCC(CO)CO)c(=O)[nH]1
inactive: Potency [1] | Potency [2] | Potency [3] | outcome [4] | outcome [5] | Potency [6]

CCOc1ccc2ccccc2c1C(=O)N[C@@H]1C(=O)N2[C@@H]1SC(C)(C)[C@@H]2C(=O)O
inactive: Potency [1] | Potency [2] | Potency [3] | outcome [4] | outcome [5] | Potency [6]

CCOC(=O)c1ccc(O)cc1
inactive: Potency [1] | Potency [2] | Potency [3] | outcome [4] | outcome [5] | Potency [6]

CC1CC(OC(=O)C(O)c2ccccc2)CC(C)(C)N1C (configuration not stated)
inactive: Potency [1] | Potency [2] | Potency [3] | outcome [4] | outcome [5] | Potency [6]

O=c1cc(CO)occ1O
inactive: Potency [1] | Potency [2] | Potency [3] | outcome [4] | outcome [5] | Potency [6]

O=C(O)c1ccccc1O
inactive: Potency [1] | Potency [2] | Potency [3] | outcome [4] | outcome [5] | Potency [6]
